The values that follow come from PubChem BioAssay AID651702 (NMMLSC, 2012).

The whole screen tested about 360,000 compounds, of which about 2,400 (0.67%) were called active. The sample holds actives, similar compounds and a random draw of the others, so the mix is not that of the screen. Unmarked numbers belong to inactive results.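 The calls were made as follows: active = inhibition above about 55% (limit read from the data); inconclusive = no clear call, values can overlap the other calls; inactive = the rest.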

The experiment can be described thus: LAMP-1 surface exposure blockers, TALL-104 cells – cell-based, flow cytometry, MLPCN library, primary screen (AID 651702). The conditions noted are these: TALL-104 LAMP-1 surface exposure, at 10 µM, stronger effect = higher value.
As for `CC(=O)OC1C2(CC3N4C(=O)C5(CO)SSC4(CC31O)C(=O)N5C)OC(C)C(C)(C)C2=O` (stereo not given), the inhibition was 74.7% (active).

For `Cc1ccc(CN2CCCC(C(=O)c3ccc4c(c3)OCO4)C2)cc1C` (stereo not given), the inhibition is -2.3%.

Take `O=C(Nc1cccc2ccccc12)N1CCC2(CC1)OCCO2`: the inhibition was -7.6%.

`CCOC(=O)C1CN(C)CCC1=O` (stereo not given): the inhibition is -3.9%.

As for `CCOC(=O)[C@]12Cc3ccccc3[C@H]1N(C1CCCCC1)C(=O)c1cc(OC)ccc12`, the inhibition is 57.3% (active).

Take `O=C(CCNS(=O)(=O)c1ccccc1)Nc1ccc(Cl)cc1C(=O)c1ccccc1`: the inhibition was -5.4%.

In the case of `Cc1cccc(OP(=O)(Oc2cccc(C)c2)OC(c2ccccc2)C(F)(F)F)c1` (stereo not given), the inhibition is 0.4%.

As to `COc1ccc(-n2c(O)c(C(C)=Nc3ccc4c(c3)CCC4)c(=O)[nH]c2=O)cc1`, the inhibition is -0.2%.

Regarding `O=C(CCCn1c(=O)[nH]c2cc(Cl)ccc2c1=O)N1CCC2(CC1)OCCO2`, the inhibition was 2%.

Turning to `O=C1NC(=O)N(CCc2ccc(F)cc2)C(=O)/C1=C/C=C/c1ccccc1`, the inhibition is 57.4% (active).

With `CCCCCCCCCCCCn1ccc(=N)cc1`, the inhibition is 27.1%.

`CCOc1ccc(-c2cc(C)[n+](CCN(CC)CC)c(-c3ccc(OCC)cc3)c2)cc1`: the inhibition was 77.5% (active).

For the compound `COC(=O)C1=C(c2ccc(Cl)c(C(F)(F)F)c2)C[C@@H]2CC[C@H]1N2C(=O)NC(C)C`, the inhibition is -10.7%.

With `COc1ccc(Br)cc1CNCCc1cccc(Cl)c1`, the inhibition was 75.9% (active).

On to `COCc1cc(OC(=O)N(C)C)nc(-c2ccc(C)c(Cl)c2)n1`, for which the inhibition was -8.4%.

As to `COc1ccc(CNCCc2ccc3c(c2)OCO3)c(OC)c1OC`, the inhibition is 5.7%.

As for `CCOP(=S)(OCC)C(O)CCCCCn1c(=O)c(F)cn(C2CCCO2)c1=O` (stereo not given), the inhibition was 1.5%.

Take `CNCC[C@H](Oc1ccc(C(F)(F)F)cc1)c1ccccc1`: the inhibition was 10%.

`Cc1cc(N2C(=O)C3CCCN3C2c2ccc(Cl)c(Cl)c2)no1` (stereo not given): the inhibition was 1.1%.

In the case of `OC1/C(=C/c2ccc(C(F)(F)F)cc2)N2CCC1CC2` (stereo not given), the inhibition is -6.5%.

With `O=C1NC(=O)N(Cc2ccco2)C(=O)/C1=C\c1ccc(-c2ccc(F)cc2)o1`, the inhibition was 76.4% (active).

Consider `CN1CCC[C@@H]1CCO[C@](C)(c1ccccc1)c1ccc(Cl)cc1`, for which the inhibition was 3.8%.

In the case of `COc1cc(-n2c(=S)[nH]c3ccc(C)cc3c2=O)c(Cl)cc1Cl`, the inhibition is 1.2%.

Consider `O=c1[nH]c(CN2CC=C(c3ccccc3)CC2)nc2scc(-c3cccs3)c12`, for which the inhibition is -1.3%.

As for `CCOC(=O)[C@]12Cc3cc(OC)ccc3[C@H]1N(C(C)C)C(=O)c1ccccc12`, the inhibition is 3.3%.

Consider `COc1ccc(CNCCc2c[nH]c3ccccc23)cc1OC`, for which the inhibition is 21.9%.

With `Cc1cccc(NC(=O)N2CC3CC(C2)c2cccc(=O)n2C3)c1` (stereo not given), the inhibition is -2.7%.

Regarding `CN1CCC(OC(=O)c2cccc(F)c2)CC1`, the inhibition was -4.7%.

Regarding `O=[N+]([O-])c1ccc(C2C3C(c4ccccc4)=NC4(CCCCC4)N32)cc1` (stereo not given), the inhibition is 0.6%.

For `COc1ccccc1CN1CCN(C(=O)Cc2ccccc2)CC1`, the inhibition was 24.2%.

What is called inhibition is the drop in the measured response relative to a control, in per cent.
